Experimental data: PubChem BioAssay (NCATS)
Records with an inconclusive call do not appear. Values without a mark were called inactive. The call rests on the fitted dose curve; in most records, active means well fitted inhibition curve with a large enough effect; inconclusive means small, poorly fitted or top-dose-only effect; inactive means flat fitted curve, though single readings scatter.

assay: Drug repurposing screens with cells derived from glioblastoma tumor samples (AID 1345199); conditions: GBM patient neurospheres viability, ATP luminescence, 48 h; at 20 µM (top of the series); tumour line C; further: nearly all actives have a fitted effect of over 40% in size
Method in brief: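 Primary testing used CD133+ neurospheres from four GBM patients, seven concentrations, 48 h exposure and ATP-based viability; confirmation added three slower-growing patient lines.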
On the % scale 0 is the no-effect control and ±100 the full control effect.

| SMILES | activity, negative = cell killing [%] |
| --- | --- |
| CCC(=O)O[C@@H]1CC(=O)O[C@H](C)C/C=C/C=C/[C@H](O)[C@H](C)C[C@H](CC=O)[C@H](O[C@@H]2O[C@H](C)[C@@H](O[C@H]3C[C@@](C)(O)[C@@H](OC(=O)CC)[C@H](C)O3)[C@H](N(C)C)[C@H]2O)[C@H]1OC | 18.5 |
| CC[N+](C)(C)Cc1ccccc1Br | -2.45 |
| CC(C)N=c1cc2n(-c3ccc(Cl)cc3)c3ccccc3nc-2cc1Nc1ccc(Cl)cc1 | -8.51 |
| CC[C@H]1OC(=O)[C@H](C)[C@@H](O[C@H]2C[C@@](C)(OC)[C@@H](O)[C@H](C)O2)[C@H](C)[C@@H](O[C@@H]2O[C@H](C)C[C@H](N(C)C)[C@H]2O)[C@](C)(O)C[C@@H](C)/C(=N\OCOCCOC)[C@H](C)[C@@H](O)[C@]1(C)O | -5.57 |
| CCOC(=O)O[C@]1(C(=O)COC(=O)CC)CC[C@H]2[C@@H]3CCC4=CC(=O)C=C[C@]4(C)[C@H]3[C@@H](O)C[C@@]21C | 2.55 |
| C[C@H](CCC(=O)O)[C@H]1CC[C@H]2[C@@H]3[C@H](O)C[C@@H]4C[C@H](O)CC[C@]4(C)[C@H]3CC[C@]12C | 0.416 |
| Cc1cc(C(=O)NNCc2ccccc2)no1 | -3.86 |
| CO[C@@H]1[C@@H](O[C@@H]2O[C@H](C)[C@@H](O[C@H]3C[C@@](C)(O)[C@@H](O)[C@H](C)O3)[C@H](N(C)C)[C@H]2O)[C@@H](CC=O)C[C@@H](C)[C@@H](O[C@@H]2CC[C@H](N(C)C)[C@@H](C)O2)/C=C/C=C/C[C@@H](C)OC(=O)C[C@H]1O | -1.82 |
| CC(C)NCC1CCc2cc(CO)c([N+](=O)[O-])cc2N1 (configuration not stated) | -4.59 |
| CC(C)(C)C(=O)OCOC(=O)[C@@H]1N2C(=O)[C@@H](N=CN3CCCCCC3)[C@H]2SC1(C)C | -7.48 |
| C=C(NC(=O)C(=C)NC(=O)c1csc(C2=N[C@@H]3c4csc(n4)[C@H]4NC(=O)c5csc(n5)[C@H]([C@](C)(O)[C@@H](C)O)NC(=O)[C@H]5CSC(=N5)C(=CC)NC(=O)C([C@@H](C)O)NC(=O)c5csc(n5)[C@]3(CC2)NC(=O)[C@H](C)NC(=O)C(=C)NC(=O)[C@H](C)NC(=O)C([C@@H](C)CC)NC2C=Cc3c([C@H](C)O)cc(nc3C2O)C(=O)O[C@@H]4C)n1)C(N)=O (some centres not stated) | -17.2 |
| NCc1ccccc1CC(=O)N[C@@H]1C(=O)N2C(C(=O)O)=C(CSc3nnnn3CC(=O)O)CS[C@H]12 | -8.3 |
